# Assay results reported in ChEMBL document CHEMBL1961873, “Compounds: GSK PKIS; Assays: Nanosyn kinase panel” (2012).
# Tests used:
# [1] = molecular target: Tyrosine-protein kinase receptor UFO (Homo sapiens) (UniProt P30530); conditions: at 1 µM
# [2] = molecular target: Tyrosine-protein kinase Blk (Homo sapiens) (UniProt P51451); conditions: at 0.1 µM
# [3] = molecular target: Tyrosine-protein kinase Blk (Homo sapiens) (UniProt P51451); conditions: at 1 µM
# [4] = molecular target: T1, Cytoplasmic tyrosine-protein kinase BMX (Homo sapiens) (UniProt P51813); conditions: at 0.1 µM
# T1 sequence (whole entry): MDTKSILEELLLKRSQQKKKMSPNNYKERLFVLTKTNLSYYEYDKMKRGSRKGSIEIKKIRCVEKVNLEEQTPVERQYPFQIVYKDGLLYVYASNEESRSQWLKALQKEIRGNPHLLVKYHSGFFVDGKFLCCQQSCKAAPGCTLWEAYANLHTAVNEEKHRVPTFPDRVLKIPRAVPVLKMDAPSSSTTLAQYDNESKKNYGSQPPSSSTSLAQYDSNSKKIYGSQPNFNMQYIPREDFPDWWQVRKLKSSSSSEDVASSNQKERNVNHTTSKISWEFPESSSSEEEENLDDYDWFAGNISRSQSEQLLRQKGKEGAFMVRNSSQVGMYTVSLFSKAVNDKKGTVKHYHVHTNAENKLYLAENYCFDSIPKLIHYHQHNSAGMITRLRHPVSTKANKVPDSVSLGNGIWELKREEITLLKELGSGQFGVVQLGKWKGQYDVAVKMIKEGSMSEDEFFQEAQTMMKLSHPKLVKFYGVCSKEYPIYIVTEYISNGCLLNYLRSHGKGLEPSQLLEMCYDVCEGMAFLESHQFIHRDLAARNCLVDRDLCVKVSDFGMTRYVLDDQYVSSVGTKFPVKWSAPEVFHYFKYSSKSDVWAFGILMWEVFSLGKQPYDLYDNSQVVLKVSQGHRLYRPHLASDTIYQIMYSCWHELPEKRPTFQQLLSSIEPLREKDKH
# [5] = molecular target: T1, Cytoplasmic tyrosine-protein kinase BMX (Homo sapiens); conditions: at 1 µM
# [6] = molecular target: Protein-tyrosine kinase 6 (Homo sapiens) (UniProt Q13882); conditions: at 0.1 µM
# Protein-tyrosine kinase 6 (Homo sapiens), sequence (Q13882 whole entry, looked up): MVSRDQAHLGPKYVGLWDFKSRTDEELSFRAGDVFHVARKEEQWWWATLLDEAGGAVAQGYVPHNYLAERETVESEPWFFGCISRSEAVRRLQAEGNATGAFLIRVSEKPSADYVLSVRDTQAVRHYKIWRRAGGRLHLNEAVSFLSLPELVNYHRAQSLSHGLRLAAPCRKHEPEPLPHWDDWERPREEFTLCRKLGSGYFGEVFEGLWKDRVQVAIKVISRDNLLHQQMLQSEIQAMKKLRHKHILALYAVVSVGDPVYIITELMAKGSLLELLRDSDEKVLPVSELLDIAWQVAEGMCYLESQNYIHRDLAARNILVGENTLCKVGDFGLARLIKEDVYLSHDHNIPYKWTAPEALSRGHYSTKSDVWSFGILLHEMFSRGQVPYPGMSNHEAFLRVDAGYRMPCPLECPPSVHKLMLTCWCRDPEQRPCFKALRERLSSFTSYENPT
# [7] = molecular target: Protein-tyrosine kinase 6 (Homo sapiens) (UniProt Q13882); conditions: at 1 µM
# [8] = molecular target: Tyrosine-protein kinase BTK (Homo sapiens) (UniProt Q06187); conditions: at 0.1 µM
# Tyrosine-protein kinase BTK (Homo sapiens), sequence (Q06187 whole entry): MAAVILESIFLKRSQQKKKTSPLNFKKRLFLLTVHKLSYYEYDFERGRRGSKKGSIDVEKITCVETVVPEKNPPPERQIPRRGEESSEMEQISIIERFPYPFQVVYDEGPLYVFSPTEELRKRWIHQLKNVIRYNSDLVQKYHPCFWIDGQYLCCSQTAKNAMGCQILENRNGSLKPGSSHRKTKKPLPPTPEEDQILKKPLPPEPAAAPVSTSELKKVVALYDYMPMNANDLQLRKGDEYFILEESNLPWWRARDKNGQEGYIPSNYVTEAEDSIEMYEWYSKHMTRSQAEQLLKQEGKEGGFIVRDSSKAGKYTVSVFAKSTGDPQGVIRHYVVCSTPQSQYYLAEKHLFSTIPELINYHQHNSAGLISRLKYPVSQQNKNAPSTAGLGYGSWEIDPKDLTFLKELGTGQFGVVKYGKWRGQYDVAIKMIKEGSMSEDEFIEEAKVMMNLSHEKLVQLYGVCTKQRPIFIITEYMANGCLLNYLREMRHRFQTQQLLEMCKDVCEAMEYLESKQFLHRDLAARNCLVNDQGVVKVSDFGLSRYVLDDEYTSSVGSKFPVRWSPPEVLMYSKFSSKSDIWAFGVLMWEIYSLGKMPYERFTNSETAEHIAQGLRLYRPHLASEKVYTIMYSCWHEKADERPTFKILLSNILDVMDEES
# [9] = molecular target: Tyrosine-protein kinase BTK (Homo sapiens) (UniProt Q06187); conditions: at 1 µM
# [10] = molecular target: Tyrosine-protein kinase CSK (Homo sapiens) (UniProt P41240); conditions: at 0.1 µM
# [11] = molecular target: Tyrosine-protein kinase CSK (Homo sapiens) (UniProt P41240); conditions: at 1 µM
# [12] = molecular target: T2, Discoidin domain-containing receptor 2 (Homo sapiens) (UniProt Q16832); conditions: at 0.1 µM
# T2 sequence (whole entry): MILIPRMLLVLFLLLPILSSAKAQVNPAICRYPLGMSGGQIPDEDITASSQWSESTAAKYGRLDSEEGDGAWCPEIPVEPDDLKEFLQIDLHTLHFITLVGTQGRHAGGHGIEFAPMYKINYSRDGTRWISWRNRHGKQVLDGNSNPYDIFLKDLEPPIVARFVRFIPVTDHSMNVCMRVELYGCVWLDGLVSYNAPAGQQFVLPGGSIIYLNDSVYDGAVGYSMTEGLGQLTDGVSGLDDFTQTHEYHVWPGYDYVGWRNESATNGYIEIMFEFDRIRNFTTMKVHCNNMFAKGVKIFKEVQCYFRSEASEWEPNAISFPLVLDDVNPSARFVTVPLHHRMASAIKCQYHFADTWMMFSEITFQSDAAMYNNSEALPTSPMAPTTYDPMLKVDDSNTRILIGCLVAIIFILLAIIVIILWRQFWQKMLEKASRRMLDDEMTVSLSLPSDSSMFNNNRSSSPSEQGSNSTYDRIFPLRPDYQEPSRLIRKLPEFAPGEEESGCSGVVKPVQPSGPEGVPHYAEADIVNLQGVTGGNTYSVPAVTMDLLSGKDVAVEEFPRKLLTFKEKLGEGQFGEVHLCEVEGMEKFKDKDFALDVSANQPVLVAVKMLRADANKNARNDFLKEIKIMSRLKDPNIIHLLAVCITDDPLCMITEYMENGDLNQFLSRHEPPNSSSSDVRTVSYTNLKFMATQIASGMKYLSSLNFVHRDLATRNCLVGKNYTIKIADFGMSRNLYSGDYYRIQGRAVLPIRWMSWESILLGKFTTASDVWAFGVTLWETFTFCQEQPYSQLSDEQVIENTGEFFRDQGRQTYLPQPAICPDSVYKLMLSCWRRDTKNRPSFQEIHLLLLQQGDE
# [13] = molecular target: T2, Discoidin domain-containing receptor 2 (Homo sapiens); conditions: at 1 µM
# [14] = molecular target: Epidermal growth factor receptor (Homo sapiens) (UniProt P00533); conditions: at 0.1 µM
# Epidermal growth factor receptor (Homo sapiens), sequence (P00533 whole entry): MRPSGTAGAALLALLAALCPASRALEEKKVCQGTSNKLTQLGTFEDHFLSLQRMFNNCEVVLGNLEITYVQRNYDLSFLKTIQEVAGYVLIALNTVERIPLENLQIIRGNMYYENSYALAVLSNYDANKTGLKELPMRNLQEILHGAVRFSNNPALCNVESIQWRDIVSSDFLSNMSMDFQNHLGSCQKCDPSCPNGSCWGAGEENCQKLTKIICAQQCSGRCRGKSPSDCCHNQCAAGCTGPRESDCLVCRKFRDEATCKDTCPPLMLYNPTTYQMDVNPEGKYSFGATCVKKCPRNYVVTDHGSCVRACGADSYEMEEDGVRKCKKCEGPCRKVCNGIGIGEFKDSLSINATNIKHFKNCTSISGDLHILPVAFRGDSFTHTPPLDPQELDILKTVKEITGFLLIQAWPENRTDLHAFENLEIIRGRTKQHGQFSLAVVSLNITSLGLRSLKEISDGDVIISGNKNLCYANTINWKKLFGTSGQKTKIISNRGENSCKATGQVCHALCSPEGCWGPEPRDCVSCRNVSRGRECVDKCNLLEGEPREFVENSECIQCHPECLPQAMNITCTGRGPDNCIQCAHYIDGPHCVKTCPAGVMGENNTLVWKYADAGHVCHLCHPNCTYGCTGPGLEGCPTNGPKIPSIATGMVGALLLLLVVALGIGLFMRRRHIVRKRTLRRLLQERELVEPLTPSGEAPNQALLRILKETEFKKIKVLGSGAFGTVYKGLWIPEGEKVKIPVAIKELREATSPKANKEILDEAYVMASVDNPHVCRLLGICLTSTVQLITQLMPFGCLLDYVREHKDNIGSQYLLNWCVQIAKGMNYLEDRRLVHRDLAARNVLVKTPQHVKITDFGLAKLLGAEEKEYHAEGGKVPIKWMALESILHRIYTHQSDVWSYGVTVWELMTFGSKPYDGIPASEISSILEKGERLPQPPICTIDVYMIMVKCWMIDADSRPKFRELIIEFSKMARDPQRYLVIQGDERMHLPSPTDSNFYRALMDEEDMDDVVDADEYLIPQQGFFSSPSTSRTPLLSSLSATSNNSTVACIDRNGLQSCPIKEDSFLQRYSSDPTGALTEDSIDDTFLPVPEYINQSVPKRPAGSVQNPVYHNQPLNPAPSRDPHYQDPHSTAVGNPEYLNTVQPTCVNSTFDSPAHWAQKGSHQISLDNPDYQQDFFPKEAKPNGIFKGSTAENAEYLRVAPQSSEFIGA
# [15] = molecular target: Epidermal growth factor receptor (Homo sapiens) (UniProt P00533); conditions: at 1 µM
# [16] = test system: Epidermal growth factor receptor (Homo sapiens), P00533 [L858R]; conditions: at 0.1 µM
# Epidermal growth factor receptor (Homo sapiens), P00533 [L858R], sequence (P00533 whole entry L858R): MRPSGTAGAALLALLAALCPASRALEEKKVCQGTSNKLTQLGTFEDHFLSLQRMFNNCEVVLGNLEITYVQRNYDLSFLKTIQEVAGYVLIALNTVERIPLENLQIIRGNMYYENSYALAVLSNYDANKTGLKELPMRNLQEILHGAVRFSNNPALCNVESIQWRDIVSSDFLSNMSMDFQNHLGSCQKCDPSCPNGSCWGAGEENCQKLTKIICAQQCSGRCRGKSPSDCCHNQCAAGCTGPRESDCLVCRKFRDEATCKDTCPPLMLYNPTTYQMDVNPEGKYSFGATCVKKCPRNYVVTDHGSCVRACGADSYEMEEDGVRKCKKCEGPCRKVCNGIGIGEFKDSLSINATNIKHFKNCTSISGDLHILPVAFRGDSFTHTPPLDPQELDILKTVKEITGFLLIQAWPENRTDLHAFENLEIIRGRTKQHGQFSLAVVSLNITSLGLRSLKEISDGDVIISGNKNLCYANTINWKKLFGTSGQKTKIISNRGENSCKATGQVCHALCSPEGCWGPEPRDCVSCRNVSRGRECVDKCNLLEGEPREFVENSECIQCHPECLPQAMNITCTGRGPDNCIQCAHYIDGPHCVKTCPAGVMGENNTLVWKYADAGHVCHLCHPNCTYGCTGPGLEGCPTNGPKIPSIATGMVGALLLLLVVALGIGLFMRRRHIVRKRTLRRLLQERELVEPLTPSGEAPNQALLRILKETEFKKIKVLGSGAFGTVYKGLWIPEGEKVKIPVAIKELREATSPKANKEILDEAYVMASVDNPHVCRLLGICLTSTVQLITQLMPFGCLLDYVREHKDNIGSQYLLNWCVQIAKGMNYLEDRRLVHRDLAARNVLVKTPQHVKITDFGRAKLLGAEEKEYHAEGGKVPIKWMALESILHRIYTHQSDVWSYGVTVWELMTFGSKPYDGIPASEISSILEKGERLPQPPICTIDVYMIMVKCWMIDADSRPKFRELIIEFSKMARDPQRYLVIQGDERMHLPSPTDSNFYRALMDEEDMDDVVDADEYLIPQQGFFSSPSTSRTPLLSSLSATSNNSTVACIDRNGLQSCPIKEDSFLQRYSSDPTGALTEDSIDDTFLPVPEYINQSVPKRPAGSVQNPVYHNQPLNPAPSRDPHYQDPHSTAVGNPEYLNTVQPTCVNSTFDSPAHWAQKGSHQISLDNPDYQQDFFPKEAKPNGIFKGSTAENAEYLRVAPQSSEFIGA
# [17] = test system: Epidermal growth factor receptor (Homo sapiens), P00533 [L858R]; conditions: at 1 µM
# [18] = test system: Epidermal growth factor receptor (Homo sapiens), P00533 [L861Q]; conditions: at 0.1 µM
# Epidermal growth factor receptor (Homo sapiens), P00533 [L861Q], sequence (P00533 whole entry L861Q): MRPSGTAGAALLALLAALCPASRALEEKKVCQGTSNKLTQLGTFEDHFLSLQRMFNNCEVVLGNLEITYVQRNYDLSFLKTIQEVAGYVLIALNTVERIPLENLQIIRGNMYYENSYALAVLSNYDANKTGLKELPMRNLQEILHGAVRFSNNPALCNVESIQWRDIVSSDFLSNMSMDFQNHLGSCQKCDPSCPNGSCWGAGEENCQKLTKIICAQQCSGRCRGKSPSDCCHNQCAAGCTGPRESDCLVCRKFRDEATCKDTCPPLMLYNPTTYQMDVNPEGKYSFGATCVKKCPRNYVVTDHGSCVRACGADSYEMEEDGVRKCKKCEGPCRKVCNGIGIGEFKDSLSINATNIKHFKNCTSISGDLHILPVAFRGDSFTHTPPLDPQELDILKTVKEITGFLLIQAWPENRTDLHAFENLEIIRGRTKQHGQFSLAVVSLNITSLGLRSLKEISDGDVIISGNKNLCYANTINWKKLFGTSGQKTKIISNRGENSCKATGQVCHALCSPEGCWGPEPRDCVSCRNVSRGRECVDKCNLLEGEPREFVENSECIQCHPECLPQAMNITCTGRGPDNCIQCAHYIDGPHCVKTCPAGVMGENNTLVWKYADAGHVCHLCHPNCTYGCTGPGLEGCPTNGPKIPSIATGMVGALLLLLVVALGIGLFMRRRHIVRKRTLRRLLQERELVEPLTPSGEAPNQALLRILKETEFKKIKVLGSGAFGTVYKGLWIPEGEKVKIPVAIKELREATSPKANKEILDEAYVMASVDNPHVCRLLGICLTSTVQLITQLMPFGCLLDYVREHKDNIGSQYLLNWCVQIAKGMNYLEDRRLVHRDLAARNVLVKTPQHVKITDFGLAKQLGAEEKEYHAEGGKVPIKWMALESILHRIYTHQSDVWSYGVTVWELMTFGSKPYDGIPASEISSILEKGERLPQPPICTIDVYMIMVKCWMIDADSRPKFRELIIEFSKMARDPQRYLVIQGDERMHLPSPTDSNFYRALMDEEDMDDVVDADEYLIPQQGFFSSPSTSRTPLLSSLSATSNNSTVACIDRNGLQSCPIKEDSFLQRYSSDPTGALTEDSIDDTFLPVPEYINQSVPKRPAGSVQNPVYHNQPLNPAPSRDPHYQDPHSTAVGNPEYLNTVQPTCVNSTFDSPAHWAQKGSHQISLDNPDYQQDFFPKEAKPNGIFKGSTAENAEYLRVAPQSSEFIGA
# [19] = test system: Epidermal growth factor receptor (Homo sapiens), P00533 [L861Q]; conditions: at 1 µM
# [20] = test system: Epidermal growth factor receptor (Homo sapiens), P00533 [T790M]; conditions: at 0.1 µM
SMILES,inhibition [1] [%],inhibition [2] [%],inhibition [3] [%],inhibition [4] [%],inhibition [5] [%],inhibition [6] [%],inhibition [7] [%],inhibition [8] [%],inhibition [9] [%],inhibition [10] [%],inhibition [11] [%],inhibition [12] [%],inhibition [13] [%],inhibition [14] [%],inhibition [15] [%],inhibition [16] [%],inhibition [17] [%],inhibition [18] [%],inhibition [19] [%],inhibition [20] [%]
NS(=O)(=O)c1ccc(-c2ccc3c(NC(=O)C4CC4)n[nH]c3c2)cc1,-2.63,1.89,6.01,4.98,3.87,0.27,1.67,1.8,1.47,6.64,2.04,0.39,1.56,1.61,5.25,0.79,1.74,2.23,-1.61,0.83
NC(=O)c1sc(-n2cnc3cc(C(F)(F)F)ccc32)cc1OCc1ccccc1Br,1.55,1.67,2.39,-0.71,0.62,2.49,0.4,0.15,-0.21,-3.78,-1.04,1.02,1.34,3.48,6.56,-1.95,0.99,1.64,1.19,0.21
COc1cc(C=NNc2ncnc3c2cnn3Cc2ccccc2)ccc1O,6.34,0.65,23.8,2.02,16.9,-4.22,-0.85,-1.51,-0.27,-6.66,2.56,-0.76,5.7,22.5,66.8,64.3,75.5,23.4,30.6,-3.01
Cc1cc(-c2ccco2)cc(C)c1/C=C/c1cncc(-c2nn[nH]n2)c1,1.57,1.51,9,0.7,2.83,0.11,3.58,0.68,1.5,0.88,3.48,-0.16,0.34,3.32,6.27,0.25,0.27,-0.29,2.11,1.06
CCn1c(-c2nonc2N)nc2c(C#CC(C)(C)O)ncc(OCC3CCNCC3)c21,-2.43,-1.83,-1.39,-4.33,2.37,4.21,4.11,-3.09,-3.54,5.4,3.99,-0.24,1.71,-3.91,-3.68,2.79,6.24,3.74,2.43,1.64
NS(=O)(=O)c1ccc(N/C=C2\C(=O)Nc3ccc4ncsc4c32)cc1,24.7,5.86,36.7,3.85,6.44,2.1,4.82,-2.5,0.29,1.61,3.86,1.19,3.5,2.49,5.22,4.28,5.3,2.44,3.42,0.93
CCn1c(-c2nonc2N)nc2c(C#CC(C)(C)O)ncc(OC[C@@H]3CCCN3)c21,0.17,2.44,1.76,1.21,-0.7,3.05,2.47,0.66,1.17,-1.37,-0.82,1.15,2.67,-1.23,1.8,-0.72,2.58,-0.11,-1.31,-0.72
Fc1ccc(-c2ncn(C3CCNCC3)c2-c2ccnc(Oc3ccccc3)n2)cc1,-3.54,-3.23,-0.29,0.89,2.13,2.9,3.59,-4.26,-4.63,1.9,3.34,1.18,1.96,8.94,11.7,3.24,12.9,3.69,6.82,0.12
COc1cc2c(cc1Nc1nc(Nc3ccsc3C(N)=O)c3cc[nH]c3n1)N(C(=O)CN(C)C)CCC2,66.8,7.36,10.6,0.79,1.32,0.16,3.39,0.44,1,-7.26,-4.71,2.81,5.59,–,–,0.26,20.5,0.9,8.73,8.68
COc1cccc(-n2ncc3c(N/N=C/c4ccncc4)ncnc32)c1,6.36,13.3,63.6,12.2,46.6,6.09,23.1,-0.08,2.16,5.5,16.8,2.12,9.37,3.52,28.8,20.7,73.3,7.71,35.5,2.99
CCn1c(-c2nonc2N)nc2c(C#CC(C)(C)O)nc(O[C@@H](CN)c3ccccc3)cc21,8.92,-0.06,10.1,2.29,-1.16,-1.39,-2.85,-2.57,-0.15,-5,-5.08,-0.22,0.1,1.88,7.41,-1.92,4,-0.6,-1.72,-1.47
Nc1nonc1-c1nc2cnccc2n1C1CCCCC1,4.86,-1.07,0.24,1.92,-1.58,-5.22,-3,-0.64,-0.36,-1.78,-6.81,0.11,1.77,1.9,7.55,0.62,0.1,-0.81,-3.23,-2.97
COc1cccc(COc2cc(-n3cnc4ccccc43)sc2C(N)=O)c1,-0.71,0.3,-1.09,-0.68,-1.24,-0.05,1.34,0.36,-0.76,-1.48,0.56,-1.78,-0.4,-1.6,1.95,-4.25,2.72,-1.17,-0.04,-1.14
CCn1c(-c2nonc2N)nc2c(C#CCN)ncc(OCCCN)c21,7.15,0.22,-2.12,-0.45,-3,-6.06,-3.37,2.31,2.06,-0.42,2.55,3.32,3.8,2.15,8.32,2.24,5.46,-0.07,9.43,-0.87
